# Laboratory results taken from PubChem BioAssay AID1159580 (chemical genetic matrix, 2015).
# The campaign covered roughly 5,500 compounds. About 2,000 (36%) were called active. Roughly 18% stayed inconclusive and do not appear here. This is one part of the list. Unmarked numbers belong to inactive results. Cut-off read from the data, not from the text of the source: active = normalized growth mostly below about 0.91 (no sharp cut-off); inconclusive = no clear call, values can overlap the other calls; inactive = mostly above about 0.92.
# Assay: chemical genetic growth profiling, strain panel (AID 1159580);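 note: tested at 20 µM; growth read once vehicle control cultures reached saturation at 30 °C; 1 = growth at the plate median or of vehicle wells; lower values mean less growth of the strain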
# Conditions: S. cerevisiae deletion strains, growth OD
# [1] = locus YAR019C, strain CDC15, active compounds read low
# [2] = locus YBL105C, strain PKC1, active compounds read low
# [3] = locus YBR135W, strain CKS1, active compounds read low
# [4] = locus YBR136W, strain MEC1, active compounds read low
# [5] = locus YBR160W, strain CDC28, active compounds read low
# [6] = locus YDL017W, strain CDC7, active compounds read low
# [7] = locus YDL028C, strain MPS1, active compounds read low
# [8] = locus YDL101C, strain DUN1, active compounds read low
# [9] = locus YDL108W, strain KIN28, active compounds read low
# [10] = locus YDL132W, strain cdc53, active compounds read low
# [11] = locus YDL214C, strain PRR2, active compounds read low
# [12] = locus YDR052C, strain DBF4, active compounds read low
# [13] = locus YDR054C, strain cdc34, active compounds read low
# [14] = locus YDR226W, strain ADK1, active compounds read low
# [15] = locus YDR477W, strain SNF1, active compounds read low
# [16] = locus YER123W, strain YCK3, active compounds read low
# [17] = locus YER133W, strain GLC7, active compounds read low
# [18] = locus YFL009W, strain cdc4, active compounds read low
# [19] = locus YFL029C, strain CAK1, active compounds read low
# [20] = locus YFR003C, strain YPI1, active compounds read low
# [21] = locus YFR019W, strain FAB1, active compounds read low
# [22] = locus YFR028C, strain CDC14, active compounds read low
# [23] = locus YGR040W, strain KSS1, active compounds read low
# [24] = locus YGR052W, strain FMP48, active compounds read low
# [25] = locus YGR092W, strain DBF2, active compounds read low
# [26] = locus YHR030C, strain SLT2, active compounds read low
# [27] = locus YHR079C, strain IRE1, active compounds read low
# [28] = locus YHR082C, strain KSP1, active compounds read low
# [29] = locus YHR205W, strain SCH9, active compounds read low
# [30] = locus YIL147C, strain SLN1, active compounds read low
# [31] = locus YJL095W, strain BCK1, active compounds read low
# [32] = locus YJL128C, strain PBS2, active compounds read low
# [33] = locus YJL157C, strain FAR1, active compounds read low
# [34] = locus YJR016C, strain ILV3, active compounds read low
# [35] = locus YJR066W, strain TOR1 (second series), active compounds read low
# [36] = locus YJR066W, strain TOR1, active compounds read low
# [37] = locus YKL048C, strain ELM1, active compounds read low
# [38] = locus YKL067W, strain YNK1, active compounds read low
# [39] = locus YKL101W, strain HSL1, active compounds read low
# [40] = locus YKL193C, strain SDS22, active compounds read low
# [41] = locus YKL203C, strain TOR2, active compounds read low
# [42] = locus YLR113W, strain HOG1, active compounds read low
# [43] = locus YLR133W, strain CKI1, active compounds read low
# [44] = locus YLR403W, strain SFP1, active compounds read low
# [45] = locus YML070W, strain DAK1, active compounds read low
# [46] = locus YMR001C, strain CDC5, active compounds read low
# [47] = locus YMR205C, strain PFK2 (second series), active compounds read low
# [48] = locus YMR277W, strain FCP1, active compounds read low
# [49] = locus YNL006W, strain LST8, active compounds read low
# [50] = locus YNL020C, strain ARK1, active compounds read low
# [51] = locus YNL161W, strain CBK1, active compounds read low
# [52] = locus YNL183C, strain NPR1, active compounds read low
# [53] = locus YNL207W, strain RIO2, active compounds read low
# [54] = locus YNL222W, strain SSU72, active compounds read low
# [55] = locus YNL307C, strain MCK1 (second series), active compounds read low
# [56] = locus YOL078W, strain AVO1, active compounds read low
# [57] = locus YOL136C, strain PFK27, active compounds read low
# [58] = locus YOR061W, strain CKA2, active compounds read low
# [59] = locus YOR119C, strain RIO1, active compounds read low
# [60] = locus YOR231W, strain MKK1, active compounds read low
# [61] = locus YOR329C, strain SCD5, active compounds read low
# [62] = locus YPL031C, strain PHO85, active compounds read low
# [63] = locus YPL153C, strain RAD53, active compounds read low
# [64] = locus YPL204W, strain HRR25, active compounds read low
# [65] = locus YPL209C, strain IPL1, active compounds read low
# [66] = locus YPL256C, strain CLN2, active compounds read low
# [67] = locus YPR025C, strain CCL1, active compounds read low
# [68] = locus YPR106W, strain ISR1, active compounds read low
# [69] = locus YPR111W, strain DBF20, active compounds read low
# [70] = strain NNK1, active compounds read low
# [71] = strain TSCII, active compounds read low
smiles,measurement,setting,value
N/C(=N/OC(=O)c1ccccc1Cl)c1ccc2nonc2c1,normalized growth,[1],0.967
same,normalized growth,[2],0.963
same,normalized growth,[3],0.962
same,normalized growth,[4],0.966
same,normalized growth,[5],0.959
same,normalized growth,[6],0.968
same,normalized growth,[7],0.964
same,normalized growth,[8],0.977
same,normalized growth,[9],0.973
same,normalized growth,[10],0.958
same,normalized growth,[11],0.978
same,normalized growth,[12],0.976
same,normalized growth,[13],0.95
same,normalized growth,[14],0.975
same,normalized growth,[15],0.989
same,normalized growth,[16],0.977
same,normalized growth,[17],0.961
same,normalized growth,[18],0.965
same,normalized growth,[19],0.963
same,normalized growth,[20],0.972
same,normalized growth,[21],0.956
same,normalized growth,[22],0.977
same,normalized growth,[23],0.976
same,normalized growth,[24],1.05
same,normalized growth,[25],0.847
same,normalized growth,[26],0.825 (active)
same,normalized growth,[27],0.963
same,normalized growth,[28],1.01
same,normalized growth,[29],0.971
same,normalized growth,[30],0.96
same,normalized growth,[31],0.904
same,normalized growth,[32],0.985
same,normalized growth,[33],0.977
same,normalized growth,[34],0.966
same,normalized growth,[35],0.915
same,normalized growth,[36],0.947
same,normalized growth,[37],0.985
same,normalized growth,[38],0.986
same,normalized growth,[39],0.991
same,normalized growth,[40],0.965
same,normalized growth,[41],1.01
same,normalized growth,[42],0.96
same,normalized growth,[43],0.994
same,normalized growth,[44],0.96
same,normalized growth,[45],0.99
same,normalized growth,[46],0.97
same,normalized growth,[47],0.984
same,normalized growth,[48],0.963
same,normalized growth,[49],0.974
same,normalized growth,[50],0.98
same,normalized growth,[51],0.973
same,normalized growth,[52],0.955
same,normalized growth,[53],0.964
same,normalized growth,[54],0.968
same,normalized growth,[55],0.982
same,normalized growth,[56],0.972
same,normalized growth,[57],0.983
same,normalized growth,[58],0.985
same,normalized growth,[59],1.07
same,normalized growth,[60],0.96
same,normalized growth,[61],0.97
same,normalized growth,[62],0.966
same,normalized growth,[63],0.959
same,normalized growth,[64],0.95
same,normalized growth,[65],0.968
same,normalized growth,[66],0.963
same,normalized growth,[67],0.962
same,normalized growth,[68],0.981
same,normalized growth,[69],0.974
same,normalized growth,[70],0.98
same,normalized growth,[71],0.962
Cc1nn(Cc2cccc(C(=O)O/N=C(/N)c3ccc(Cl)cc3)c2)c(C)c1Br,normalized growth,[1],0.982
same,normalized growth,[2],0.978
same,normalized growth,[3],0.971
same,normalized growth,[4],0.977
same,normalized growth,[5],0.973
same,normalized growth,[6],0.974
same,normalized growth,[7],0.981
same,normalized growth,[8],0.987
same,normalized growth,[9],0.972
same,normalized growth,[10],0.979
same,normalized growth,[11],0.972
same,normalized growth,[12],0.98
same,normalized growth,[13],0.973
same,normalized growth,[14],0.978
same,normalized growth,[15],0.915
same,normalized growth,[16],0.929
same,normalized growth,[17],0.953
same,normalized growth,[18],0.965
same,normalized growth,[19],0.991
same,normalized growth,[20],0.982
same,normalized growth,[21],0.974
same,normalized growth,[22],0.962
same,normalized growth,[23],0.93
same,normalized growth,[24],1.03
same,normalized growth,[25],0.978
same,normalized growth,[26],1.01
same,normalized growth,[27],1.1
same,normalized growth,[28],1.07
same,normalized growth,[29],0.999
same,normalized growth,[30],0.984
same,normalized growth,[31],0.932
same,normalized growth,[32],1.01
same,normalized growth,[33],0.985
same,normalized growth,[34],0.977
same,normalized growth,[35],0.954
same,normalized growth,[36],1.08
same,normalized growth,[37],0.968
same,normalized growth,[38],0.958
same,normalized growth,[39],0.924
same,normalized growth,[40],0.98
same,normalized growth,[41],1.02
same,normalized growth,[42],0.915
same,normalized growth,[43],0.972
same,normalized growth,[44],0.93
same,normalized growth,[45],0.947
same,normalized growth,[46],0.983
same,normalized growth,[47],0.965
same,normalized growth,[48],0.973
same,normalized growth,[49],0.99
same,normalized growth,[50],0.972
same,normalized growth,[51],0.984
same,normalized growth,[52],0.997
same,normalized growth,[53],0.984
same,normalized growth,[54],0.979
same,normalized growth,[55],1
same,normalized growth,[56],0.977
same,normalized growth,[57],0.955
same,normalized growth,[58],0.955
same,normalized growth,[59],1.01
same,normalized growth,[60],0.927
same,normalized growth,[61],0.98
same,normalized growth,[62],0.929
same,normalized growth,[63],0.81
same,normalized growth,[64],0.942
same,normalized growth,[65],0.987
same,normalized growth,[66],1.03
same,normalized growth,[67],0.978
same,normalized growth,[68],0.99
same,normalized growth,[69],0.995
same,normalized growth,[70],0.998
same,normalized growth,[71],0.987
